Laboratory results taken from PMC4336329 (PLoS ONE, 2015).
The whole screen tested about 310,000 compounds, of which about 2,200 (0.71%) showed an effect of 50% or more. Effects have a minus sign here. The entries come from a sample that favours strong results as a whole.

Target: human ether-à-go-go-related gene (hERG) potassium channel (human, UniProt Q12809)
Assay: primary screen, population patch clamp on CHO cells stably expressing hERG; higher = less effect of the substance

human ether-à-go-go-related gene (hERG) potassium channel, sequence (Q12809 whole entry, looked up): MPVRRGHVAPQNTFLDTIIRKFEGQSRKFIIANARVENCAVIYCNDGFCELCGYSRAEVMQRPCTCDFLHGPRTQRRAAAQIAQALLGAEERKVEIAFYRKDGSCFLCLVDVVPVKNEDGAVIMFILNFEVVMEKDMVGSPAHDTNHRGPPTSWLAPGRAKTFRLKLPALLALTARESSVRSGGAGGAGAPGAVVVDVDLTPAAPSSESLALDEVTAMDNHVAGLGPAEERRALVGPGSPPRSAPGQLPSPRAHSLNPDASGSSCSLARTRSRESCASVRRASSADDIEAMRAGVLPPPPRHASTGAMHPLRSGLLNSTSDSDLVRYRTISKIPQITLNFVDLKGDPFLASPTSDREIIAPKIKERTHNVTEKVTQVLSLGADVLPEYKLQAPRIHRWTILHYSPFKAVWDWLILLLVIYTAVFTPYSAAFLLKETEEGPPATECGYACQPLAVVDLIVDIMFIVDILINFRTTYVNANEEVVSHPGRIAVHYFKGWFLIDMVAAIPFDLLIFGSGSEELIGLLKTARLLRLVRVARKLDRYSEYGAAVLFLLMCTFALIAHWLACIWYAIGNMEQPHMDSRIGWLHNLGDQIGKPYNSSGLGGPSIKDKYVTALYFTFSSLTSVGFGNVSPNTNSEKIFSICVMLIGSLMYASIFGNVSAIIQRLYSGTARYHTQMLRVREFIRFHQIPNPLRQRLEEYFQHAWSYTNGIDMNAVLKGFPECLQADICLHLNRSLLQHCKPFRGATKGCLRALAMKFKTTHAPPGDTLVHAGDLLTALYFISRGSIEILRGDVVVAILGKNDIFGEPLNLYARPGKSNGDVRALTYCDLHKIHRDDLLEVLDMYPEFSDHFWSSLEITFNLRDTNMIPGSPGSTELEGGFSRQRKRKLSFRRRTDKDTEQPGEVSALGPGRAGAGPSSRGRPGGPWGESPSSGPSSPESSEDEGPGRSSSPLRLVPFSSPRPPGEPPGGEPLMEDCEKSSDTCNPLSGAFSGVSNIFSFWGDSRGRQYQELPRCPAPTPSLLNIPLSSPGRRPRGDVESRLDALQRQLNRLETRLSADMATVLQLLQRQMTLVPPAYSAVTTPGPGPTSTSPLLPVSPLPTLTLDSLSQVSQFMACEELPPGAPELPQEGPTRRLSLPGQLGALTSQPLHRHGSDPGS

Row | Compound | hERG current change (%, negative = inhibition) at 1uM
1 | CN(Cc1ccccc1)C(=O)c1nn2cccnc2c1Cl | 13.2%
2 | O=C(NCc1ccco1)c1sc(=S)n2c1[nH]c(=O)c1ccccc12 | -4.07%
3 | CCCN1CCC(N(CCc2ccccc2)Cc2ccccc2)CC1 | -73.2%
4 | O=CN1CCCN(C(=O)CC2C(=O)NCCN2Cc2cccc(Oc3ccccc3)c2)CC1 (centres unmarked) | -14.6%
5 | Cc1ccc(N2C(=O)CC(NCc3ccc4c(c3)OCO4)C2=O)cc1Cl (centres unmarked) | -12.2%
6 | O=C(Nc1ccc(-c2csc(Nc3ccccc3)n2)cc1)c1cc([N+](=O)[O-])cc(C(F)(F)F)c1 | 4.72%
7 | CC(C(=O)N1CCN(c2ccccc2)CC1)N1C(=O)C2CC=CCC2C1=O (centres unmarked) | 10.3%
8 | O=C1CC(Nc2ccc(N3CCOCC3)cc2)C(=O)N1c1ccccc1F (centres unmarked) | 3.19%
9 | CCCC(=O)Nc1nnc(CCc2ccccc2)s1.Cl | 12.1%
10 | CNc1ccccc1C(=O)OCC(=O)c1ccc(F)cc1 | 7.17%
11 | COCc1cc(Sc2ccc(OC)cc2)nc(-c2ccccc2)n1 | 16.2%
12 | N=c1c(S(=O)(=O)c2ccc(F)cc2)cc2c(=O)n3ccccc3nc2n1CC1CCCO1 (centres unmarked) | -2.33%
13 | O=C(Nc1ccc(-n2ccc(C(F)(F)F)n2)cc1)Nc1cccc(Cl)c1 | 11.3%
14 | c1ccc2oc(-c3[nH]ncc3CN3CCSCC3)cc2c1 | 9.72%
15 | CSCCC(=O)N(C)CC1CCN(CCc2cccc(C(F)(F)F)c2)CC1 | -27.3%
16 | CCCOC(=O)c1cc(-c2ccc(C=O)o2)ccc1Cl | 3.2%
17 | N#Cc1ccccc1OCc1cccc(S(=O)(=O)N2CCOCC2)c1 | 11.3%
18 | c1ccc(-c2nn3nnnc3c3ccccc23)cc1 | -82.9%
19 | COC(=O)c1ccccc1NC(=O)CN1CCN(C23CC4CC(CC(C4)C2)C3)CC1 | -75%
20 | Br.c1ccc(C2CNCc3c2ccc2ccccc32)cc1 (centres unmarked) | 1.84%
21 | CCOC(=O)c1ccc(NC(=S)N(CCCN2CCCC(C)C2)Cc2ccco2)cc1 (centres unmarked) | -42.8%
22 | CCCCn1c(N)c(N(CCOC)C(=O)c2ccc(-c3cccc(C(F)(F)F)c3)o2)c(=O)[nH]c1=O | 10.2%

Row | Compound | hERG current change (%, negative = inhibition) at 1uM
23 | c1ccc2c(N3CCCCC3)nc(N3CCCCC3)nc2c1 | -3.29%
24 | O=C(NCCNC(=O)c1ccc(-c2ccc(Cl)c(Cl)c2)o1)c1cnccn1 | -54.4%
25 | COC(=O)C1=C(C)N(C)C(=O)NC1c1c(O)ccc2ccccc12 (centres unmarked) | 6.78%
26 | CC1CN(CC(=O)Nc2ccc([N+](=O)[O-])cc2Br)CC(C)O1 (centres unmarked) | 4.18%
27 | C=CCn1c(=N)c(C(=O)NCCCOC)cc2c(=O)n3cccc(C)c3nc21 | -64.2%
28 | CC(C)c1cc(N=NC(N)=O)cc(C(C)C)c1O | 6.77%
29 | C=CCn1c(SCC(=O)N2CCN(c3ccccc3)CC2)nnc1-c1ccco1 | 4.57%
30 | COCCNCCCOc1ccc(Br)cc1Cl.O=C(O)C(=O)O | 0.786%
31 | O=C1NC(=O)C(CCc2ccncc2)(CCc2ccncc2)C(=O)N1CCc1ccccc1 | -23.1%
32 | COc1cccc(CC2(CO)CCCN(Cc3cc(F)ccc3-n3cccn3)C2)c1 (centres unmarked) | -85.1%
33 | CC(C)c1ccc(/C=C(\NC(=O)c2ccccc2)C(=O)NCCCN2CCOCC2)cc1 | -35.8%
34 | CCOc1cc(CN2CCC(CO)(Cc3cccc(C(F)(F)F)c3)CC2)ccc1OC | -78%
35 | CCCCN(C)CCCNC(=O)C1CCC(CNS(=O)(=O)c2c(C)cc(C)cc2C)CC1 (centres unmarked) | -76.3%
36 | CCc1cc(=O)oc2cc(C)cc(OC(C)C(=O)NCCCn3ccnc3)c12 (centres unmarked) | 2.72%
37 | Cc1ccc(C(=O)N/C(=C\c2ccccc2)C(=O)NCCCn2ccnc2)cc1 | -87%
38 | COc1ccc(CN2CCN(CCCc3ccccc3)CC2)c(OC)c1 | -64.9%
39 | O=C(NCc1ccc(OC(F)(F)F)cc1)C1CC2Cn3c(nc4ccccc43)C2N1c1ccccc1 (centres unmarked) | -15.8%
40 | CCN1CCN(CCCNC(=O)CCC(=O)N2CC(C)Oc3ccc(C)cc32)CC1 (centres unmarked) | 6.55%
41 | CC[N+](CC)(CC)CC(=O)Nc1ccc(SC(F)F)cc1.[Cl-] | 27.1%
42 | COc1cc(C)c(CN2CCN(CC(=O)Nc3ccccc3C(=O)NC3CC3)CC2)cc1OC | -87.6%
43 | O=C(CN1CCN(C/C=C/c2ccccc2)CC1)NC(=O)NC1CCCCC1 | -69.7%
44 | O=C(CC(C(=O)O)c1c[nH]c2ccccc12)c1ccccc1 (centres unmarked) | 9.56%

Row | Compound | hERG current change (%, negative = inhibition) at 1uM
45 | Cc1ccc(NC(=O)CCn2c(=S)oc3ccccc32)cc1 | 11%
46 | Br.CCn1c2c(c(=N)c3c1CCC3)CCC2 | 6.51%
47 | Cc1cc(C(=O)N2CCN(c3ccc([N+](=O)[O-])cc3)CC2)no1 | -36%
48 | O=c1nc2ccccc2c2n1CC(CN1CCN(c3cccc(Cl)c3)CC1)N2 (centres unmarked) | -38.9%
49 | CCCOc1cccc(C(=O)NCCNC(=O)c2ccco2)c1 | 18.6%
50 | COc1cc(C(=O)N(C)CC2CCN(CCc3cccc(C(F)(F)F)c3)CC2)ccc1C | -63.8%
51 | CN1CCN(CCc2nc3cc(NC(=O)COc4ccc(Cl)cc4)ccc3n2C)CC1 | -7.52%
52 | CC(=O)NCCc1nc(-c2ccc(Cl)cc2)no1 | 10.3%
53 | COc1cccc(CN2CCCC(C(=O)c3ccc4c(c3)OCO4)C2)c1OC (centres unmarked) | -25.3%
54 | N#Cc1nc(COc2cccc(Cl)c2)oc1NCCN1CCOCC1 | -22.3%
55 | CN(C)CCCN=Cc1c(O)n(Cc2ccccc2)c(=O)c2ccccc12 | -25.5%
56 | Cc1c(C(=O)Nc2nccs2)oc2ccc(F)cc12 | 14.5%
57 | COc1ccc(C)cc1Nc1nc(-c2c(C)[nH]c3ccccc23)cs1 | 4.55%
58 | CSc1ccccc1OCc1cc(C(=O)NCC(C)(C)N2CCOCC2)no1 | -72.2%
59 | C/C(=N\N1C(=O)CSC1=S)c1ccc(Br)cc1 | 1.48%
60 | OC[C@H]1O[C@@H](Oc2ccc3cc(Br)ccc3c2)[C@H](O)[C@@H](O)[C@H]1O | 4.75%
61 | COc1ccc(C(=O)N=C2SC3CS(=O)(=O)CC3N2Cc2ccc(OC)c(OC)c2)cc1 (centres unmarked) | 10.7%
62 | CC(NC(=O)C(C)N1C(=O)c2cccc([N+](=O)[O-])c2C1=O)c1ccccc1 (centres unmarked) | 14.9%
63 | O=C(CN1CCN(CC(=O)Nc2ccc(OCc3ccccc3)cc2)CC1)Nc1ccc(F)cc1 | -81.5%
64 | CC(C)n1c(/C=C/[C@H](O)C[C@H](O)CC(=O)[O-])c(-c2ccc(F)cc2)c2ccccc21.[Na+] | 11.8%
65 | Cc1nc2ccccc2c2oc(C(=O)N3CCN(C(=O)c4ccco4)CC3)cc12 | -23.2%
66 | CCC(=O)c1ccc(OCC(=O)OCC(=O)NC2CCCC2)cc1 | 14.5%

Row | Compound | hERG current change (%, negative = inhibition) at 1uM
67 | COc1ccc(-c2n[nH]c(=S)n2-c2ccc(Br)cc2)cc1OC | 16.7%
68 | CC(NC(=O)c1ccccc1F)C(=O)O (centres unmarked) | 16.8%
69 | CC1CCN(C(=O)c2cccc(S(=O)(=O)N3CCCCC3)c2)CC1 | 2.17%
70 | C=CCN1CCN(C(c2cc(OC)ccc2OC)c2nnnn2CC2CCCO2)CC1.Cl (centres unmarked) | 12.4%
71 | COc1ccc(OC)c(CN2CCN(CC(=O)Nc3ccccc3C(=O)NC3CC3)CC2)c1 | -87.6%
72 | CCCCNC(=O)[C@H]1C[C@H]1[C@@H](O)[C@H](CO)NC(=O)[C@H](Cc1ccccc1)NC(=O)OC(C)(C)C | 11.5%
73 | CC(NS(=O)(=O)c1cccc(S(=O)(=O)c2ccccc2)c1)C(=O)O (centres unmarked) | 7.71%
74 | Cc1ccc(S(=O)(=O)N2CCOC23CCN(C(=O)C(=O)NCCC(C)C)CC3)cc1 | 4.48%
75 | COC(=O)c1ccccc1NC(=O)CNc1cc(Cl)ccc1N1CCOCC1 | -0.671%
76 | CCOC(=O)C1CCCN(c2c(N3CCN(C)CC3)c(=O)c2=O)C1 (centres unmarked) | 10.2%
77 | O=C(/C=C/c1ccc(F)cc1)NC(=S)Nc1ccccc1O | 13.6%
78 | CC1(c2ccc3ccccc3c2)NC(=O)N(CC(=O)Nc2ncccc2O)C1=O (centres unmarked) | 14.4%
79 | CC(CN1CCC(n2nccc2NC(=O)c2ccccc2Cl)CC1)c1ccccc1 (centres unmarked) | -43.6%
80 | CCOc1ccc(CSC2=NCCN2)cc1[N+](=O)[O-].Cl | -71%
81 | CC1CCCC(N2CCN(C(=O)c3ccc([N+](=O)[O-])cc3)CC2)C1.O=C(O)C(=O)O (centres unmarked) | -67.3%
82 | CC(=O)OC1C(N2CCCCC2)c2c(ccc(/C=C/C(=O)N3CCCCC3)c2O)OC1(C)C (centres unmarked) | 8.42%
83 | CCOC(=O)N1CCN(Cc2nc(N)nc(Nc3ccc(C)cc3)n2)CC1 | -37%
84 | O=P(O)(CCc1ccccc1)C(O)c1ccccc1 (centres unmarked) | 5.09%
85 | Cc1cccnc1CN1CCN(Cc2nc(Cc3cccc(F)c3)no2)CC1 | 6.2%
86 | Cc1nc(C)c(C(=O)NCc2ccccc2Cl)o1 | 10.8%
